The record followed here is PubChem BioAssay AID463195 (Sanford-Burnham Center for Chemical Genomics, 2010).

Usually inhibition stands for the relative decrease from the control value, in per cent.

Among all 330,000 compounds or so, about 4,600 (1.4%) were called active. This excerpt belongs to a sample that is enriched for actives. Values without a mark were called inactive.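 The calls were made as follows: active = inhibition of 40% or more at the single tested concentration; inactive = the rest.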

This test can be described thus: wild-type TIM10 yeast growth inhibition – luminescence, uHTS, counter-screen for tim10-1 yeast inhibitor project, primary screen (AID 463195).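 Also: wild-type TIM10 isogenic control strain grown at permissive 25 °C; 0% = DMSO yeast wells and 100% = minimal medium wells without yeast.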 Conditions: S. cerevisiae TIM10 strain growth, BacTiter-Glo luminescence, 24 h; at 10 µM; hits give high values. (In general: Counterscreens check selectivity or assay interference.)
On to `Cc1cc2ccccn2c1C(C[N+](=O)[O-])c1c(F)cccc1Cl` (stereo not given), for which the inhibition is 52.7% (active).
Regarding `CC(C(=O)Nc1ccc(Cl)cc1Cl)N1CC=C(c2ccccc2)CC1` (stereo not given), the inhibition is 15.3%.
The result for `Cn1c(C(=O)N2CCC(C(=O)N3CCC4(CC3)OCCO4)CC2)cc2sccc21` reads 1.3%; that for `O=[N+]([O-])c1cnc2ccc3ccccc3c2c1`, -22.9%; that for `O=c1c2ccccc2nc(-c2ccccc2)n1-c1ccccn1`, 9.32%.
In the case of `COc1ccc(N2C(=O)/C(=C/c3ccco3)C(=O)NC2=S)cc1`, the inhibition was -0.32%.
In the case of `CC[C@H]1CC2CN3CCc4c([nH]c5ccccc45)C(C(=O)OC)(C2)C13` (stereo not given in full) it was -1.49%.
In the case of `C/C(CCc1c[nH]c2ccccc12)=N\O` it was 6.37%; in that of `Cc1cccc(NC(=O)N2CC3CC(C2)c2cccc(=O)n2C3)c1` (stereo not given), -9.99%; in that of `CC(=O)Cc1ccc(OC(C)C)cc1`, -13.5%.
Consider `CCN1c2nc3c(C)cccn3c(=O)c2CC2(C(=O)N(C)C(=O)N(C)C2=O)C1C` (stereo not given), for which the inhibition was 5.19%.
In the case of `COc1cccc(N2C(=O)NC(=O)/C(=C\c3ccc([N+](=O)[O-])s3)C2=O)c1` it was 78.4% (active); in that of `COC(=O)C1=C(c2ccccc2)C[C@@H]2CC[C@H]1N2C(=O)N1CCCCC1`, 28.7%; in that of `Cc1c(C(=O)O)cccc1-n1c(C)cc(/C=C2\C(=O)NC(=O)N(c3ccc4c(c3)OCO4)C2=O)c1C`, -7.16%.
Take `O=c1c2ccccc2nc(-c2ccc(Cl)cc2Cl)n1-c1ccncc1`: the inhibition was 18.8%.
In the case of `CCc1cccc2c(C#N)cn(CC(=O)N3CCOCC3)c12` it was 9.92%; in that of `Cc1ccc(-c2nc3ccccc3c(=O)n2-c2ccc(Br)cn2)cc1`, 43.5% (active); in that of `COc1ccc(CCn2c(O)c(C=NC3CC3)c(=O)[nH]c2=O)cc1OC`, 0.042%.
The result for `O=c1c2ccccc2nc(-c2ccco2)n1-c1ccc(Br)cn1` reads 5.95%; that for `CC(C)CN1CCN(Cc2ccccc2C(F)(F)F)CC1CCO` (stereo not given), -6.36%; that for `C/C(=N/O)c1ccc2ccc3ccccc3c2c1`, 40.7% (active).
The result for `O=C1NC(=O)N(c2ccccc2)C(=O)/C1=C/c1ccc([N+](=O)[O-])s1` reads 85.5% (active); that for `C=CC12CN(C)[C@@H]3C4CO[C@H](C[C@H]41)[C@]1(C(=O)Nc4ccccc41)[C@@H]32` (stereo not given in full), -2.08%.
Take `CCN(CC)CCOC(=O)c1cc2cc(COC)ccc2o1`: the inhibition is -10.2%.
The result for `CCCCCn1c(=O)c(C(=O)Nc2c(C)n(C)n(-c3ccccc3)c2=O)c(O)c2ccccc21` reads 24.7%.
